In PubChem BioAssay AID624331 (National Center for Advancing Translational Sciences (NCATS), 2012) one finds Potency data, which are given here for 20 compounds.

Results filed as inconclusive are left out. Entries that show only a call come without a potency. Activity calls are given as the source filed them. Calls come from the whole dose curve; as a rule, active = well fitted activation curve with a large enough effect; inconclusive = small, poorly fitted or top-dose-only effect; inactive = no such curve, though single readings can be large or run the other way.
Potency is the fitted concentration of half-maximal effect.

The assay is described as follows: qHTS assay for re-activators of p53 using a Luc reporter: Hit Validation with no p53 Expressed. As to conditions: p53-null cells, luciferase reporter counter-screen; series mostly up to 46.1 µM. The gist of the method: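 Without p53 expression, cells (1000/well, Opti-MEM + 10% FBS) were exposed 24 h at 37 deg C to compounds in a 1:5 series from 10 mM stock (top 46.1 µM in well). Luminescent signal read 10 min after Amplite addition; actives flag unspecific activation.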
A general note: In qHTS, concentration-response curves come from the screen itself.
`COc1ccc(C(=O)N/N=C(\C)c2ccccn2)cc1OC`: the Potency result was “inactive”.
The value for `CC(C)(C)NC(=O)CSC(=Nc1ccccc1F)NC#N` was “inactive”.
The value for `Cc1cc(Oc2ccccc2)nc(-c2ccccc2O)n1` was “inactive”; that for `O=C(Nc1nc2c(s1)CCCC2)C1COc2ccccc2O1` (stereo not given) was “inactive”.
The value for `CC1(C)CC(=O)CC(=O)/C1=N\Nc1c(Cl)cc(Cl)cc1Cl` was “inactive”; that for `O=C1NCCCc2c1oc1ccc(O)cc21` was “inactive”; that for `Cc1cccc(/C(N)=N/OC(=O)c2ccc3c(c2)OCO3)c1` was “inactive”.
With `Cc1cc(C)cc(NC(=O)c2sc3nc(C)cc(C)c3c2N)c1`, the Potency result is “inactive”.
The value for `Clc1ccc(-c2nnc(SCc3ccon3)o2)c(Cl)c1` was 1840 nM (active); that for `Clc1cccc(N/N=C(\Cc2nc3ccccc3[nH]2)c2ccccc2)c1` was “inactive”; that for `Cc1ccccc1S(=O)(=O)Nc1nc2ccccc2nc1N1CCc2ccccc2C1` was “inactive”.
Consider `Cc1ccc2cc3c(N)c(C(=O)N4CCOCC4)sc3nc2c1`, for which the Potency entry is “inactive”.
The value for `Cc1ccc(-c2nnc(N(C)C(=O)C3CCCO3)s2)cn1` (stereo not given) was “inactive”; that for `C/C(=N\NC(=S)NC1CCCCC1)c1ccccc1` was “inactive”.
The value for `CCCCn1c(O)c(N=Nc2ccccc2O)c2ccccc21` was “inactive”; that for `O=C(CCS(=O)(=O)c1ccccc1)Nc1ccc(-c2nc3ccccc3s2)cc1` was “inactive”.
Take `COc1ccc(-c2coc3cc(O[C@@H]4O[C@H](CO)[C@@H](O)[C@H](O)[C@H]4O)ccc3c2=O)cc1`: the Potency result is “inactive”.
Regarding `C/C(=N\NC(=O)c1cccs1)C(C)(C)C`, the Potency result is “inactive”.
Consider `O=C1CCCC(O)=C1N=Nc1c(Cl)cc(Cl)cc1Cl`, for which the Potency entry was “inactive”.
The value for `Cc1csc(SCC(=O)Nc2ccc(C)c(F)c2)n1` was “inactive”.
